The values that follow come from PMC7826789 (International Journal of Molecular Sciences, 2021).

Test systems include PRKG1; PRKG2; PRKX; RAF1; RET(M918T); RET(V804L).
What all share (details): Compound Concentration (nM):1000
The test system of the next assay is T1, PRKR.
T1 construct: gene EIF2AK2

In the next assay the test system is T2, PRP4.
T2 construct: gene PRPF4B

The next assay has as its system T3, PYK2.
T3 construct: gene PTK2B

For another assay, the system named is T4, QSK.
T4 construct: gene KIAA0999
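Further: KINOMEscan scanMAX binding as percent activity remaining versus control; lower means stronger binding.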

`COc1cc2ncn(-c3cc(O[C@H](C)c4ccccc4Cl)c(C(N)=O)s3)c2cc1OC` [GSK237701A]: the “Percent Control” value is 100% in the assay with PRKG1; 92% with PRKG2; 82% in the assay on PRKR; 97% in the assay on PRKX; 61% in the assay with PRP4; 62% in the assay on PYK2. Besides, the “Percent Control” value turned out to be 97% in the assay on QSK, 73% in the assay on RAF1, 51% in the assay on RET(M918T) and 56% in the assay on RET(V804L).

Turning to `NS(=O)(=O)c1ccc(N/N=C2\C(=O)Nc3ccc(Cl)cc32)cc1` [GW280670X], the “Percent Control” value in the assay on PRKG1 was 85%; in the assay on PRKG2 it was 100%; in the assay on PRKR it was 86%; in the assay with PRKX, 100%; in the assay with PRP4, 100%; in the assay with PYK2, 100%. Besides, the “Percent Control” value in the assay on QSK, in the assay with RAF1, in the assay with RET(M918T) and in the assay on RET(V804L) was 100% throughout.

With `COc1cccc(-n2ncc3c(N/N=C/c4ccncc4)ncnc32)c1` [GW784752X], the “Percent Control” value in the assay with PRKG1 was 93%; with PRKG2, 100%; in the assay with PRKR, 80%; with PRKX it was 38%; in the assay with PRP4 it was 84%; in the assay on PYK2, 95%. For the same compound, the “Percent Control” value amounted to 100% with QSK, 58% in the assay with RAF1, 93% in the assay with RET(M918T) and 100% with RET(V804L).

On to `COc1ccc2cc(-c3c(-c4ccncc4)nc(-c4ccc(S(C)(=O)=O)cc4C)n3C)ccc2c1` [SB-633825], for which the “Percent Control” value in the assay on PRKG1 is 100%; with PRKG2, 83%; with PRKR it was 100%; in the assay on PRKX it was 95%; in the assay on PRP4, 68%; in the assay on PYK2, 57%. Also, the “Percent Control” value with QSK worked out at 79%; in the assay on RAF1, 74%; with RET(M918T), 72%; in the assay on RET(V804L), 94%.

On to `CCS(=O)(=O)c1ccc(OC)c(Nc2ncc(-c3cccc(OC)c3)o2)c1` [GW580509X], for which the “Percent Control” value in the assay with PRKG1 is 100%; in the assay on PRKG2, 100%; in the assay on PRKR, 85%; in the assay with PRKX, 100%; in the assay with PRP4, 82%; with PYK2, 100%. The “Percent Control” value was determined as 100% with QSK, 100% in the assay with RAF1, 50% with RET(M918T) and 78% in the assay with RET(V804L).

For `Cc1cc(O)cc(C)c1/C=C/c1cncc(C(N)=O)c1` [GW435821X], the “Percent Control” value is 100% in the assay on PRKG1; 100% in the assay with PRKG2; 94% in the assay with PRKR; 100% with PRKX; 100% with PRP4; 100% in the assay on PYK2. Also, the “Percent Control” value in the assay with QSK was determined as 86%; in the assay with RAF1, 58%; with RET(M918T), 100%; in the assay with RET(V804L) it was 100%.

Take `O=C1Nc2ccc(C(=O)c3ccco3)cc2C1=Cc1cc(Cl)c(O)c(Cl)c1` [GW406108X]: the “Percent Control” value in the assay with PRKG1 is 100%; in the assay with PRKG2, 100%; with PRKR, 62%; in the assay with PRKX, 100%; in the assay on PRP4, 71%; with PYK2, 100%. Also, the “Percent Control” value is on record as 100% in the assay on QSK, 13% in the assay with RAF1, 56% in the assay with RET(M918T) and 29% in the assay with RET(V804L).

Turning to `COC(=O)Nc1nc2ccc(Oc3ccc(NC(=O)Nc4cc(C(F)(F)F)ccc4F)cc3)cc2s1.Cl` [GW693917A], the “Percent Control” value in the assay on PRKG1 was 100%; in the assay on PRKG2, 91%; in the assay with PRKR, 85%; in the assay with PRKX, 100%; with PRP4, 100%; in the assay with PYK2, 94%. The “Percent Control” value in the assay with QSK turned out to be 88%; in the assay on RAF1 it was 17%; in the assay on RET(M918T) it was 0.8%; in the assay with RET(V804L), 1%.

With `CN(C)CCNC(=O)Nc1ccc(N(C)c2ccnc(Nc3ccc(CS(C)(=O)=O)cc3)n2)cc1.Cl` [GW830900A], the “Percent Control” value was 100% in the assay on PRKG1; 95% in the assay with PRKG2; 100% in the assay on PRKR; 90% with PRKX; 100% with PRP4; 57% in the assay on PYK2. For the same compound, the “Percent Control” value in the assay on QSK is recorded as 87%; in the assay on RAF1 it was 100%; in the assay on RET(M918T) it was 79%; in the assay on RET(V804L), 88%.

In the case of `CC1=C(C(=O)Nc2ccc3[nH]ncc3c2)C(c2ccc3ccccc3c2)CC(=O)N1` (stereo not drawn) [GSK270822A], the “Percent Control” value was 48% with PRKG1; 29% with PRKG2; 89% with PRKR; 22% in the assay on PRKX; 62% with PRP4; 77% in the assay on PYK2. The “Percent Control” value in the assay with QSK stood at 91%; with RAF1, 87%; in the assay on RET(M918T), 34%; in the assay on RET(V804L), 46%.

With `CCn1c(-c2nonc2N)nc2c(C#CC(C)(C)O)nc(OCCNC)cc21.Cl` [GSK949675], the “Percent Control” value in the assay with PRKG1 is 34%; in the assay with PRKG2, 0.5%; with PRKR, 94%; in the assay on PRKX it was 7.9%; with PRP4, 90%; with PYK2, 100%. The “Percent Control” value is 99% with QSK, 100% in the assay with RAF1, 73% with RET(M918T) and 88% in the assay with RET(V804L).

On to `Cl.O=C(Nc1ccc(Oc2ccc3[nH]c(NC(=O)c4ccco4)nc3c2)cc1)Nc1cc(C(F)(F)F)ccc1F` [GW683134A], for which the “Percent Control” value is 96% in the assay with PRKG1; 88% with PRKG2; 68% in the assay on PRKR; 100% in the assay with PRKX; 100% with PRP4; 93% with PYK2. Moreover, the “Percent Control” value in the assay with QSK is given as 100%; in the assay on RAF1 it was 9.5%; in the assay on RET(M918T), 0.7%; in the assay with RET(V804L), 0.4%.

Turning to `Cl.O=C(O[C@H]1CN[C@H](C#Cc2cc3ncnc(Nc4ccc5c(cnn5Cc5ccccc5)c4)c3s2)C1)N1CCOCC1` [GSK200398A], the “Percent Control” value was 95% in the assay on PRKG1; 100% in the assay on PRKG2; 65% in the assay on PRKR; 77% in the assay with PRKX; 100% in the assay on PRP4; 99% with PYK2. Also, the “Percent Control” value in the assay on QSK was 100%; with RAF1, 88%; in the assay on RET(M918T) it was 100%; in the assay on RET(V804L), 100%.

Turning to `COc1cc(C=NNc2ncnc3c2cnn3-c2ccccc2)ccc1O` [GW513184X], the “Percent Control” value in the assay with PRKG1 was 100%; in the assay on PRKG2, 100%; with PRKR it was 76%; with PRKX, 100%; in the assay with PRP4, 100%; in the assay with PYK2 it was 100%. In addition, the “Percent Control” value worked out at 100% in the assay with QSK, 100% in the assay with RAF1, 18% in the assay on RET(M918T) and 90% with RET(V804L).

For `CCc1ccc(Oc2nccc(-c3c(-c4ccc(F)cc4)ncn3C3CCNCC3)n2)cc1` [SB-242719], the “Percent Control” value was 100% in the assay on PRKG1; 92% with PRKG2; 100% in the assay on PRKR; 86% with PRKX; 100% in the assay with PRP4; 97% in the assay on PYK2. The “Percent Control” value was 85% in the assay with QSK, 100% in the assay on RAF1, 93% in the assay on RET(M918T) and 88% with RET(V804L).
